# Measured values as given in PubChem BioAssay (NCATS).
# Several values for one entry are separate records, joined by “and”; a condition that tells them apart may be missing. Equal values may be shown once. Inconclusive results are not listed. Activity calls are given as the source filed them. Unless noted, the call rests on the fitted dose curve; in most records, active means well fitted curve in the direction sought with a large enough effect; inconclusive means small, poorly fitted or top-dose-only effect, or another doubt; inactive means no such curve, though single readings can be large; an effect the other way counts as inactive or inconclusive.
# How the values were obtained:
# [1] = AP1 Signaling Pathway (AID 357; active means well fitted curve in either direction with a large enough effect, not every such curve was filed as active;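 further: ME-180 reporter cells stimulated with EGF at its EC50 level; on the % scale 0 is the no-effect control and ±100 the full control effect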); settings: ME-180 AP-1-bla reporter, EGF-induced, beta-lactamase ratio, 5 h
# Summary of the method: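 AP-1-bla ME-180 cells, Opti-MEM + 0.5% dialyzed FBS, plated overnight 37 °C. Cpd titration + EC50 EGF, 5 h 37 °C. CCF4 2.5 h RT; ex 405, em 460/530 ratio → %activity, AC50.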
# [2] = molecular target: Cytochrome P450 1A2 (Homo sapiens) (UniProt P05177); test: p450-cyp1a2 (AID 410; calls by dose curve; further: potency means the concentration at half of the fitted maximal effect); settings: recombinant CYP1A2, luciferin-ME demethylation, luminescence; series mostly up to 57 µM
# Cytochrome P450 1A2 (Homo sapiens), sequence (P05177 whole entry, looked up): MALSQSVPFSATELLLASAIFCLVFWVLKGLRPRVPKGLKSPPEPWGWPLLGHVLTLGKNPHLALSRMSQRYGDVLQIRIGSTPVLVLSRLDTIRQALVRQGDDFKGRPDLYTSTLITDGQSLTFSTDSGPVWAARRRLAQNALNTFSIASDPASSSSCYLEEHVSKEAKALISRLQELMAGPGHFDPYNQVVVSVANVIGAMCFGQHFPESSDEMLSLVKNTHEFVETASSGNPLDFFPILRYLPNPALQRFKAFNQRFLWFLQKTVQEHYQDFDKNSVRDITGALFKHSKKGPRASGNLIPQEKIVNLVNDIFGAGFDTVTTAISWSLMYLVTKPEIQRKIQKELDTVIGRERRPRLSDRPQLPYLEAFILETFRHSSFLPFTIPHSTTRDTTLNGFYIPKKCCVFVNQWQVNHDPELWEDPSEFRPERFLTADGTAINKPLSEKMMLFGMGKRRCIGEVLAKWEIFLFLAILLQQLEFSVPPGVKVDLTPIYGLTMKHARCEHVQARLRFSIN
# Summary of the method: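 Luminescent demethylation readout: Luciferin-ME (100uM, equal to Km) turned over by 20nM CYP1A2 for 60 min at room temperature after NADPH regeneration addition, following 10 min compound preincubation. Normalization used 57 uM furafylline as full inhibition.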
# [3] = Stat Signaling Pathway (AID 446; active means well fitted curve in either direction with a large enough effect, not every such curve was filed as active;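 further: ME-180 cervical cancer cells given 40 pM IL-6 alongside compound; SIE-controlled beta-lactamase reporter measured as 460/530 nm FRET emission ratio; on the % scale 0 is the no-effect control and ±100 the full control effect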); settings: ME-180 (cervical carcinoma) SIE beta-lactamase reporter, IL-6 stimulated, 5 h
# Summary of the method: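 Emission at 460 and 530 nm (excitation 405 nm) reports SIE-controlled beta-lactamase in ME-180 cells. Cells received compound with 40 pM IL-6 for 5 hrs at 37 C; data scaled between 300 pM IL-6 and 125 nM JAK-inhibitor controls.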
# [4] = molecular target: Glucocorticoid receptor (Homo sapiens) (UniProt P04150); test: GR-GFP Redistribution (AID 450;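 active means compounds whose dose series gives a full or clear partial fitted curve of increased nuclear translocation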; further: potency means the concentration at half of the fitted maximal effect); settings: U2OS GR-GFP nuclear translocation, laser cytometry, 2 h
# Glucocorticoid receptor (Homo sapiens), sequence (P04150 whole entry, looked up, the tested form may be a part): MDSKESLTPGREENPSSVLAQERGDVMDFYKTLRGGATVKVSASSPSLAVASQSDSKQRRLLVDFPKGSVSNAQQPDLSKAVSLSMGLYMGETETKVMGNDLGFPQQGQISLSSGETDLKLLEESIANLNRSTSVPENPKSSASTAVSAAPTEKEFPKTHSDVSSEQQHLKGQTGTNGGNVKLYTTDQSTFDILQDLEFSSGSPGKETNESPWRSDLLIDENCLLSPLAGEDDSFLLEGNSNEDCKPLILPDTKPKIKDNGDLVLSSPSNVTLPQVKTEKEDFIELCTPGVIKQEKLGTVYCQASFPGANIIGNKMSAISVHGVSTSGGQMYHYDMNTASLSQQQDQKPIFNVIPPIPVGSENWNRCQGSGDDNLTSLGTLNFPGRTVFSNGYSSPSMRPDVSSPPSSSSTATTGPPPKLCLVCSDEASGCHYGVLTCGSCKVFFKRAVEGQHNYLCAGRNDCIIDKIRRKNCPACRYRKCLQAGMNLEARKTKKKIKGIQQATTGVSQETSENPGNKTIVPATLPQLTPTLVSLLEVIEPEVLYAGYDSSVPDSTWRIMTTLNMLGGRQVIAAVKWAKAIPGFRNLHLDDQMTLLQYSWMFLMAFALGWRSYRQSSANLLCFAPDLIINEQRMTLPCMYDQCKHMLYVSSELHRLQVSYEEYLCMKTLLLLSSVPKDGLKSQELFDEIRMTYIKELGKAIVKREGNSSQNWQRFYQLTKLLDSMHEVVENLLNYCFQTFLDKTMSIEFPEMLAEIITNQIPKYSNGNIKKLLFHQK
# [5] = molecular target: Glucocorticoid receptor (Homo sapiens) (UniProt P04150); test: GR-EFC Redistribution (AID 451; calls by dose curve; further: potency means the concentration at half of the fitted maximal effect); settings: CHO-K1 GR-EFC translocation, beta-gal luminescence, 2 h
# Summary of the method: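 Translocation of GR-ED fusion to nuclear EA restores b-gal, read by luminescence after 1 h room-temperature detection. Engineered CHO-K1 biosensor cells, 1,000/well, exposed 2 h at 37 C to titrations up to 46 uM final.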
# [6] = molecular target: Mitogen-activated protein kinase 10 (Mus musculus) (UniProt Q61831); test: JNK3 AlphaScreen Assay (AID 530; active means well fitted curve in either direction with a large enough effect, not every such curve was filed as active;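 further: kinase came from lysate of stimulated human HepG2 cells; signal reports phosphorylation of biotinylated GST-cJun 1-79 at Ser73 with 10 µM ATP; on the % scale 0 is the no-effect control and ±100 the full control effect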); settings: JNK3 lysate, c-Jun phosphorylation; series mostly up to 57.1 µM
# Summary of the method: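 qHTS titrations with 15 min compound pre-incubation before adding ATP (10 uM final). Read-out: AlphaScreen of Ser73-phosphorylated biotin-GST-cJun using HepG2 lysate JNK3 activated by IL-1β and TNFα.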
# [7] = molecular target: 3',5'-cyclic-AMP phosphodiesterase 4B (Homo sapiens) (UniProt Q07343); test: qHTS Assay for Inhibitors of PDE-IV (AID 607; active means well fitted activation curve with a large enough effect in the main read-out, with a control signal flat, not every such curve was filed as active; further: % of control where 0% means no effect); settings: HEK293 ACTOne CNG channel cells, membrane potential fluorescence; series mostly up to 22.9 µM
# 3',5'-cyclic-AMP phosphodiesterase 4B (Homo sapiens), sequence (Q07343 whole entry, looked up): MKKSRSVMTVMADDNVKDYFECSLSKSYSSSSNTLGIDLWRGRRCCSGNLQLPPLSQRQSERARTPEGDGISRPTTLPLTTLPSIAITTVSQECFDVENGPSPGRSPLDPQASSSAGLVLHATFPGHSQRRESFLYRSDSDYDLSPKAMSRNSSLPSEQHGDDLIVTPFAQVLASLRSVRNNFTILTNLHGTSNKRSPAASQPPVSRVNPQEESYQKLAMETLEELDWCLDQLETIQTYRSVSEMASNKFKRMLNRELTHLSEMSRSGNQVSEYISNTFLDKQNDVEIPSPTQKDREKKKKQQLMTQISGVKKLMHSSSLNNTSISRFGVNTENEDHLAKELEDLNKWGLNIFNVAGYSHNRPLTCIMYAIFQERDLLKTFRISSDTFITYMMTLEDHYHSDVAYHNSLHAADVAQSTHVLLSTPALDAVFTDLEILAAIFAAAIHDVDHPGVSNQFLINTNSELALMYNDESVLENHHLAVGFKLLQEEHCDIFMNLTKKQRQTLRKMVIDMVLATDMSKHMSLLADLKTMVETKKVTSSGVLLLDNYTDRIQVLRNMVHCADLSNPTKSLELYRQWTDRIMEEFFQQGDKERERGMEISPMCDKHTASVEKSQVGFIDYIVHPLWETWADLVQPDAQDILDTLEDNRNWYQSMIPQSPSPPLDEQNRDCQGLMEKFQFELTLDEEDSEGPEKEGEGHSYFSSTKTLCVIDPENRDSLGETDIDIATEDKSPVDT
# Summary of the method: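 The readout is membrane depolarisation from a cAMP-sensing CNG channel, detected with a potential dye at ex 535/em 590. Cells were HEK293-derived (endogenous PDE-IV) at 1000 cells/well, titrated up to 22.9 uM final.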
# [8] = molecular target: Guanine nucleotide-binding protein G(i) subunit alpha-1 (Homo sapiens) (UniProt P63096); test: qHTS Assay for Inhibitors of RGS12 GoLoco Motif Activity (Green Fluorophore) (AID 879); settings: Galphai1/FITC-RGS12 GoLoco peptide, fluorescence polarization; series mostly up to 57.1 µM;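 further: 0% = labeled peptide with Gαi1 and full inhibition = labeled peptide alone without protein; negative values mean loss of peptide binding seen as reduced polarization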
# Guanine nucleotide-binding protein G(i) subunit alpha-1 (Homo sapiens), sequence (P63096 whole entry, looked up): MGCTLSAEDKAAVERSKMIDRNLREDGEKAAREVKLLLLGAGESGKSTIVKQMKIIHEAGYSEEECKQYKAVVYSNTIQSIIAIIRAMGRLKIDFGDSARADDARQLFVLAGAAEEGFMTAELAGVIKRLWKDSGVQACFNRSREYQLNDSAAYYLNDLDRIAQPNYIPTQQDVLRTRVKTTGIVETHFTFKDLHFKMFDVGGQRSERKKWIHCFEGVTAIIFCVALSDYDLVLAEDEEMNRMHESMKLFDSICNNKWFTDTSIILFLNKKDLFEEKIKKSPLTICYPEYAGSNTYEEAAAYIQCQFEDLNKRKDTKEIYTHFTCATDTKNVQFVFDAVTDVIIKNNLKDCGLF
# Summary of the method: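 A drop in FITC polarization marked displacement of the FITC-tagged RGS12 GoLoco peptide (10 nM) from Gαi1 (50 nM). Compounds were incubated 10 min at room temperature in Tris pH 7.5 buffer containing 150 mM NaCl, 0.1 mM GDP and 0.05% NP40; unlabeled peptide titration served as control.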
# [9] = molecular target: Cytochrome P450 2D6 (Homo sapiens) (UniProt P10635); test: qHTS Assay for Inhibitors and Substrates of Cytochrome P450 2D6 (AID 891); settings: recombinant CYP2D6, luciferin-ME EGE luminescence; series mostly up to 57.1 µM; further: potency means the concentration at half of the fitted maximal effect; nearly all actives have a fitted effect of over 60% in size
# Cytochrome P450 2D6 (Homo sapiens), sequence (P10635 whole entry, looked up): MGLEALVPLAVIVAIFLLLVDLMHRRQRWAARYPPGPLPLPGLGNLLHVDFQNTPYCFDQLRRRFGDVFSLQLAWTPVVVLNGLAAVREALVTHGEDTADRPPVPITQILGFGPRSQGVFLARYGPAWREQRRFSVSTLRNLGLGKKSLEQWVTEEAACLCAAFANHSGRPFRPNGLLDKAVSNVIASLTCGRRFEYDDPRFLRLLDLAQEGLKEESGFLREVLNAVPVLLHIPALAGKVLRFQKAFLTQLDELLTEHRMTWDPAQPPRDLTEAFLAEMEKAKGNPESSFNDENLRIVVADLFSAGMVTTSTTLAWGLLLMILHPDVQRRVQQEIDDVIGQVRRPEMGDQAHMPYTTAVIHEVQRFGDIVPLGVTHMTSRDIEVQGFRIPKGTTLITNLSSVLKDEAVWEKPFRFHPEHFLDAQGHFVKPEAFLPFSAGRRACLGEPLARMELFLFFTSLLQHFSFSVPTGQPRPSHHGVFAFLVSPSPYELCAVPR
# Summary of the method: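 Luminescent read-out of luciferin formed by 5 nM human CYP2D6 demethylating 30 uM Luciferin-ME EGE (Km level) over 60 min at room temperature after NADPH regeneration addition. Data normalized to full inhibition by 1.43 uM quinidine.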
# [10] = molecular target: Cytochrome P450 2C19 (Homo sapiens) (UniProt P33261); test: qHTS Assay for Inhibitors and Substrates of Cytochrome P450 2C19 (AID 899); settings: recombinant CYP2C19, luciferin-H EGE luminescence; series mostly up to 57.1 µM; further: potency means the concentration at half of the fitted maximal effect; nearly all actives have a fitted effect of over 60% in size
# Summary of the method: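 Luminescence readout of luciferin formed from 10uM Luciferin-H EGE (KM level) by 5 nM CYP2C19 in 50mM KPO4. 60 min NADPH-driven reaction at 37C after 10 min compound preincubation; data scaled to 57uM ketoconazole inhibition.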
# [11] = qHTS Assay for Identification of Small Molecule Antagonists for Thrombopoietin (TPO) Signaling Pathway (AID 918); settings: TPO-dependent cell signaling reporter, antagonist mode; further: potency means the concentration at half of the fitted maximal effect; nearly all actives have a fitted effect of over 60% in size
# Summary of the method: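 Inhibition read as reduced luciferase luminescence after 24 h at 37 C in IL-3-deprived Ba/F3 cells carrying human TPO receptor and GPIIb-promoter reporter, stimulated with 26 pM TPO (final, its EC50) alongside compound.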
# [12] = molecular target: Muscarinic acetylcholine receptor M1 (Rattus norvegicus) (UniProt P08482); test: qHTS Assay for Antagonists of Acetylcholine Muscarinic M1 Receptor: Kinetic Measurement of Intracellular Calcium Response (AID 943); settings: M1-expressing cells, kinetic intracellular calcium fluorescence; series mostly up to 35.3 µM; further: potency means the concentration at half of the fitted maximal effect; nearly all actives have a fitted effect of over 75% in size
# Muscarinic acetylcholine receptor M1 (Rattus norvegicus), sequence (P08482 whole entry, looked up): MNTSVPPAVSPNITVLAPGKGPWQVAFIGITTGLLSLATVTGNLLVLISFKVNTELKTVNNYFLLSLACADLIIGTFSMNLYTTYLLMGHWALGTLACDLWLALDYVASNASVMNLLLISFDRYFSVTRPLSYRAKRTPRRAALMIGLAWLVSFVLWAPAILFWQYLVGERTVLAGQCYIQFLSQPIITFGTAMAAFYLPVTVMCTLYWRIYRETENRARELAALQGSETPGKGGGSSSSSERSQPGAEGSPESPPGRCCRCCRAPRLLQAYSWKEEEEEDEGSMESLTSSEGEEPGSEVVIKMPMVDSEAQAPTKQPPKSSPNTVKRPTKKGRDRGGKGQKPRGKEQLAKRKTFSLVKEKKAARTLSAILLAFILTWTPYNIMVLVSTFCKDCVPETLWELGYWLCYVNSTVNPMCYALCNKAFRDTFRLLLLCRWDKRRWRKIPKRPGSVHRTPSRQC
# Summary of the method: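 Antagonism measured as reduction of carbachol-evoked (EC80, 100 nM final) calcium flux in rat M1-CHO cells after 10 min compound exposure. Fluo-4 signal read kinetically; ratio of maximal to basal fluorescence.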
# [13] = molecular target: Muscarinic acetylcholine receptor M1 (Rattus norvegicus) (UniProt P08482); test: qHTS Assay for Antagonists of Acetylcholine Muscarinic M1 Receptor: Measurement of IP-One Response (AID 944); settings: CHO-M1 cells, IP-One HTRF, antagonist mode; series mostly up to 46.1 µM; further: potency means the concentration at half of the fitted maximal effect; nearly all actives have a fitted effect of over 75% in size
# Summary of the method: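 IP1 accumulation measured via TR-FRET between d2-IP1 and Eu-cryptate anti-IP1 antibody after carbachol (200 nM, EC80) stimulation for 30 min; rat M1-transfected CHO cells received compound 10 min before agonist.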
# [14] = molecular target: Pyruvate kinase (Leishmania mexicana) (UniProt Q27686); test: qHTS Validation Assay for Inhibitors of Leishmania Mexicana Pyruvate Kinase (AID 945);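 further: 0% = DMSO only neutral control wells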; settings: purified L. mexicana pyruvate kinase, enzyme activity, E451W mutant enzyme; series mostly up to 57.5 µM
# Pyruvate kinase (Leishmania mexicana), sequence (Q27686 2-499 E452W): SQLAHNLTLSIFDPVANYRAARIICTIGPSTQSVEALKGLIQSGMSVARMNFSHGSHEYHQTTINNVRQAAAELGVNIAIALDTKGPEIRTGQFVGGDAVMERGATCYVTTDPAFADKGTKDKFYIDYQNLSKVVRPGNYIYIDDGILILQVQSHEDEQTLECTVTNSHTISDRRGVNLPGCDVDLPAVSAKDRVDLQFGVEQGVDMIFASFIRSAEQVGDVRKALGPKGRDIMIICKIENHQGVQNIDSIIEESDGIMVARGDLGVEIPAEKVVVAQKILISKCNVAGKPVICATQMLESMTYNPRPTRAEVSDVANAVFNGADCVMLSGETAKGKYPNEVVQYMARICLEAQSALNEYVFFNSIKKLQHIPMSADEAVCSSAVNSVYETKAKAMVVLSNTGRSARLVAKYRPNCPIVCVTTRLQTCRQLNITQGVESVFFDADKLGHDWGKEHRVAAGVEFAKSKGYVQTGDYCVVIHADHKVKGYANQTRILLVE
# Summary of the method: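 Luminescent ATP detection (PKLight) after a 1 h room-temperature reaction of 0.2 nM LmPYK E451W mutant with 0.5 mM PEP and 0.1 mM ADP at pH 7.2. Activity is normalized to DMSO-only control wells.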
# [15] = molecular target: Pyruvate kinase PKM (Homo sapiens) (UniProt P14618); test: qHTS Assay for Activators of Human Muscle Pyruvate Kinase (AID 954; active means well fitted curve in the direction sought with a large enough effect, not every such curve was filed as active;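 further: 0% = uninhibited enzyme and -100% = no enzyme or full thiadiazolimine inhibition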); settings: purified human muscle pyruvate kinase, luciferase-coupled luminescence, 1 h; series mostly up to 57.5 µM
# Summary of the method: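 PKM2, human, >95% pure, 0.1 nM; PEP 0.5 mM (Km), ADP 0.1 mM; 50 mM imidazole pH 7.2, 50 mM KCl, 0.01% Tween 20, 0.05% BSA; 1 h RT; luciferase luminescence readout.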
# [16] = qHTS Assay for Lipid Storage Modulators (AID 1519; calls by dose curve; on activity change, negative = inhibition: on the % scale 0 is the no-effect control and ±100 the full control effect); settings: Drosophila S3 cells, BODIPY lipid droplet/cell ratio, laser cytometry, cells loaded with oleic acid
# Summary of the method: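 Cells seeded at 5,000 per well were treated with compounds over a concentration series and loaded with oleic acid (400 uM, as added). Lipid droplet fluorescence (488 nm excitation, 500-530 nm channel) was read by laser-scanning cytometry and normalized to 20 uM Triacsin C.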
# [17] = molecular target: Ubiquitin carboxyl-terminal hydrolase 1 (Homo sapiens) (UniProt O94782); test: Inhibitors of USP1/UAF1: Pilot qHTS (AID 504865); settings: purified USP1/UAF1, Ub-rhodamine cleavage fluorescence; series mostly up to 114 µM;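 further: rhodamine fluorescence freed from ubiquitin-rhodamine substrate followed over time; top concentration of the series differs between compounds; on the % scale 0 is the no-effect control and ±100 the full control effect; nearly all actives have a fitted effect of over 35% in size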
# Ubiquitin carboxyl-terminal hydrolase 1 (Homo sapiens), sequence (O94782 whole entry, looked up): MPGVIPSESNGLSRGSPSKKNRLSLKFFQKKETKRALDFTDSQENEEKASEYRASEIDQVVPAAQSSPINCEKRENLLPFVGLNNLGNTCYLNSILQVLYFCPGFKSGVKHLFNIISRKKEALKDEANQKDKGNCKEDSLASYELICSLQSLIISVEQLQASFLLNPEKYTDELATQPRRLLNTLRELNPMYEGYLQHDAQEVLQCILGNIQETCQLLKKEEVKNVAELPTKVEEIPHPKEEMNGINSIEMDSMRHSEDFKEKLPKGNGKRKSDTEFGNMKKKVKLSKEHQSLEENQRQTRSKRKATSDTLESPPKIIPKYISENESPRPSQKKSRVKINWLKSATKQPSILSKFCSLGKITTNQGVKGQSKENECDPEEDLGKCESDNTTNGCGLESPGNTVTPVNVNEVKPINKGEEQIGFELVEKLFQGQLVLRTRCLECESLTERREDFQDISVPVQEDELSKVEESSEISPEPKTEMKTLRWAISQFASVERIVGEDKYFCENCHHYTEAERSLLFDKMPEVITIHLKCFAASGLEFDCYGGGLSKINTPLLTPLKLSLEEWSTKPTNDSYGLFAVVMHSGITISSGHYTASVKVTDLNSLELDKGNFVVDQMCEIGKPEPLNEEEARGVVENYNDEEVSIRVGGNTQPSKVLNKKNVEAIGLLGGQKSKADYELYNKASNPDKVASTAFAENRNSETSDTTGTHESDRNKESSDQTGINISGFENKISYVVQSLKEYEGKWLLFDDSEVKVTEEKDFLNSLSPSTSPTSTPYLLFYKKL
# Summary of the method: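 Kinetic fluorescence assay: 1nM USP1/UAF1, 15 min compound preincubation, then 150nM Ub-Rho; 480/540 nm.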
# [18] = molecular target: DNA dC->dU-editing enzyme APOBEC-3G (Homo sapiens) (UniProt Q9HC16); test: qHTS for inhibitors of Vif-A3G interactions: Validation (AID 588379); settings: Vif-A3G protein interaction assay; series mostly up to 46.1 µM; further: 0% is about no effect
# DNA dC->dU-editing enzyme APOBEC-3G (Homo sapiens), sequence (Q9HC16 whole entry, looked up): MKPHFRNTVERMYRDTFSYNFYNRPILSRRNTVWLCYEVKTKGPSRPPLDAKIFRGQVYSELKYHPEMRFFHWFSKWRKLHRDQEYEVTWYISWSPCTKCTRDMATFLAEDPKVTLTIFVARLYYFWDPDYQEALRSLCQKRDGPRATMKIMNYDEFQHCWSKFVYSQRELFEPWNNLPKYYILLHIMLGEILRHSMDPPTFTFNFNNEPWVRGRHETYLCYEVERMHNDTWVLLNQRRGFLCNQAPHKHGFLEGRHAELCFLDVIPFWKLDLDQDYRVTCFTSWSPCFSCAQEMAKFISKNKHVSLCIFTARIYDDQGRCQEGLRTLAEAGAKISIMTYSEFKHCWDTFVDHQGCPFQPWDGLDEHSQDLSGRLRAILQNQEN
# Summary of the method: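 Yellow fluorescence (Ex 488, Em 500-530) of Vif-coexpressing HeLa A3G-eYFP cells, scanned by Acumen cytometer, reports blocked A3G degradation. Cells plated at 700/well overnight at 37 deg C before compound addition, then a further overnight compound incubation at 37 deg C.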
# [19] = tested on: Zika virus NS2B-NS3 protease; test: Primary screen GU AMC qHTS for Zika virus inhibitors (AID 1347154); settings: Zika NS2B-NS3 unlinked protease, AMC fluorogenic substrate; series mostly up to 54.1 µM;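 further: 0% = no-inhibitor control and -100% = no-enzyme control; nearly all actives have a fitted effect of over 70% in size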
# Summary of the method: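 Fluorogenic AMC-substrate cleavage by noncovalent NS2B-NS3 protease complex (25 nM, pH 8.0 Tris buffer with Tween 20) followed for 15 minutes at room temperature (~20% conversion). Percent inhibition from ex340/em450 signal change, fitted by 4-parameter Hill equation.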
# [20] = Counterscreen qHTS for small molecule stabilizers of the endoplasmic reticulum resident proteome: GLuc-NoTag assay (AID 1508627); settings: Gaussia luciferase NoTag secretion counterscreen, luminescence, thapsigargin 100 nM for final 4 h; series mostly up to 76.4 µM;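 further: 0% = thapsigargin alone and -100% = DMSO vehicle control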
# Summary of the method: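 Counterscreen line: SH-SY5Y-GLuc-NoTag cells, treated with compound 19 hr before a 4 hr, 100 nM thapsigargin calcium depletion. Secreted Gaussia luciferase in the medium was measured by luminescence after coelenterazine was added (0.07x final), with cells unlysed.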
# [21] = Confirmatory qHTS for small molecule stabilizers of the endoplasmic reticulum resident proteome: Secreted ER Calcium Modulated Protein (SERCaMP) assay (AID 1508628); settings: SERCaMP secreted luciferase ER calcium/proteostasis reporter; series mostly up to 76.3 µM; further: potency means the concentration at half of the fitted maximal effect; nearly all actives have a fitted effect of over 40% in size
# Summary of the method: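 Reporter secretion upon ER calcium depletion (100 nM thapsigargin, 4 h, 37C) is measured as medium luminescence with coelenterazine, after 16 h compound pretreatment of SH-SY5Y-GLuc-SERCaMP cells; primary at three concentrations up to 38.3 uM, follow-up at 11 (up to 76.6 uM).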
structure (smiles),measurement,setting,value
CSc1ccc2c(c1)[C@H](N1CCN(C)CC1)Cc1ccccc1S2,"activity change, negative = inhibition",[1]; at 17.2 µM (top of the series),22.7% (inactive)
same,"activity change, negative = inhibition",[1]; at 38 µM (top of the series),16% (inactive)
same,Potency,[2],31.6 µM (active)
same,"activity, negative = inhibition",[3]; at 17.2 µM (top of the series),-9.5% (inactive)
same,"activity, negative = inhibition",[3]; at 38 µM (top of the series),-17.1% (inactive)
same,Potency,[4],> 46 µM (inactive) and > 20.6 µM (inactive)
same,Potency,[5],> 46 µM (inactive) and > 20.6 µM (inactive)
same,Potency,[6],inactive
same,Potency,[7],inactive
same,outcome,[8],inactive
same,Potency,[9],3.98 µM (active) and 1.58 µM (active) and 316 nM (active)
same,Potency,[10],7.94 µM (active)
same,Potency,[11],10 µM (active)
same,Potency,[12],2.24 µM (active)
same,Potency,[13],5.62 µM (active)
same,Potency,[14],inactive
same,outcome,[15],inactive
same,"activity change, negative = inhibition",[16]; at 25.7 µM (top of the series),-1.54% (inactive)
same,max response,[16]; measured here: cell count channel max response,-9.42%
same,max response,[16]; measured here: lipid channel max response,-12.6%
same,Potency,[17],inactive
same,Potency,[18],inactive
same,Potency,[19],inactive
same,Potency,[20],inactive
same,Potency,[21],7.94 µM (active)
